Only some compounds are listed: those with a hit (about 2.9% of all), similar ones and a draw of the others.
SKN-1 inh – suppressors of acrylamide-induced Pgst-4::GFP reporter in worms, primary screen, SKN-1 inhibitor project, whole organism, uHTS, GFP/RFP fluorescence ratio, strain VP596; actives 0.49% (n = 360,000); C. elegans VP596 Pgst-4::GFP/RFP ratio, 24 h; AID 624304, 2012; inhibition, % at 21.8 µM;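 active means interference check ratio from 0.5 to 1.5 plus GFP to RFP signal ratio inhibition reaching or exceeding a fixed threshold, cut at about 30% in these data, passing the limit was not always enough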
EP2 modulator – EP2 receptor modulators, cAMP readout, primary screen, cell-based, HTRF cAMP, PGE2 stimulation; Prostaglandin E2 receptor EP2 subtype (Homo sapiens), P43116; EP2-expressing cells, cAMP HTRF FRET, PGE2 co-stimulation; induction, % at 25 µM; actives 0.83% (n = 260,000);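 active means compounds whose cAMP rise, as percent of the full-agonist control response, exceeds 60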;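 further: rat C6 glioma line stably carrying human EP2 under a CMV promoter; the protocol text gives 20 µM as final concentration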
Target sequence (P43116 whole entry, looked up): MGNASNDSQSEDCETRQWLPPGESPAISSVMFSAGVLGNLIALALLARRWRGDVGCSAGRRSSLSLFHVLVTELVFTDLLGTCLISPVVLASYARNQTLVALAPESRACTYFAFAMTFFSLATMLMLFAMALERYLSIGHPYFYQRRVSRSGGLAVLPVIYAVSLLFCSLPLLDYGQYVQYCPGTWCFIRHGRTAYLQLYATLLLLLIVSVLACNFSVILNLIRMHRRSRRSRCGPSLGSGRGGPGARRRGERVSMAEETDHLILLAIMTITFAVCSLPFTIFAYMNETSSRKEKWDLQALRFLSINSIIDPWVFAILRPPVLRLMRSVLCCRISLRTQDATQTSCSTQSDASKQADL
PG9 Ab binder – binders of HIV-1 gp120 antibody PG9, primary screen, biochemical, TR-FRET. HIV-1 gp120 / PG9 antibody interaction. TR-FRET gp120-PG9 antibody binding. inhibition, % at 6.7 µM. actives 0.43% (n = 360,000); in the data active means inhibition above about 8.5%
RAM network inh – inhibitors of the yeast RAM network, primary screen, dse1pr::URA3 reporter, 5-FOA selection; S. cerevisiae dse1pr::URA3 reporter, 5-FOA growth OD615, 2 d; analog-sensitive cbk1-as2 kinase mutant strain; inhibition, % at 50 µM; actives 1.8% (n = 190,000);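 active means inhibition above a set limit, 3 SD over mean compound inhibition, cut at about 8.4% in these data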;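 further: inhibition rescues growth on 5-FOA so higher OD means more RAM inhibition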
Rev-erbA mod – modulators of Rev-erb alpha DNA binding, primary screen, biochemical, FITC-DNA, fluorescence polarization, uHTS; Nuclear receptor subfamily 1 group D member 1 (Homo sapiens), P20393; Rev-erbα–FITC-DNA binding, 90 min; activity, % at 10 µM; actives 0.79% (n = 370,000);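 active means activity above about 14%, limit read from the data; passing the limit was not always enough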
PGE2 EP2 inh – human EP2 receptor antagonists, primary screen, TR-FRET cAMP, C6 glioma cells; Prostaglandin E2 receptor EP2 subtype (Homo sapiens), P43116; C6 glioma cells expressing human EP2; cells stimulated with saturating PGE2; inhibition, % at 25 µM; actives 0.52% (n = 260,000);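 active means percent inhibition above 40 after rounding to a whole number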;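 further: rat C6 glioma host cells with rolipram phosphodiesterase inhibitor present; the protocol text gives 20 µM as final concentration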
Rev-erbA confirm – modulators of Rev-erb alpha DNA binding, confirmation, biochemical, FITC-DNA, fluorescence polarization, single point; shares compounds with Rev-erbA mod; 90 min; activation, % at 25 µM; actives 61% (n = 3,000); AID 1259319, 2017;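 active means activation at or above a set limit, or at least 3 SD above the negative control mean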
RORg DNA counter – modulation of RORgamma DNA binding, dose response, counter-screen for Rev-erb alpha modulator project, biochemical, fluorescence polarization, FITC-DNA. shares compounds with Rev-erbA mod. actives 8% (n = 910). purified RORgamma protein-FITC-DNA binding. IC50, µM. AID 1259320, 2017;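 active means Compounds whose fitted half-maximal concentration for disrupting protein-DNA binding is below 10 micromolar; the record names Rev-erb in its text, so the target is in doubt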
Hits are given with their value; . = inactive; / = not tested or not shown.

SMILES	SKN-1 inh	EP2 modulator	PG9 Ab binder	RAM network inh	Rev-erbA mod	PGE2 EP2 inh	Rev-erbA confirm	others
COc1ccc(N(CC(=O)N2CCCCC2)S(C)(=O)=O)cc1	/	.	/	/	/	.	/
CC(=O)c1ccc(OCc2cc(C(=O)NC(C)c3cnn(C)c3)no2)cc1 (stereo not drawn)	.	/	.	/	.	/	/
C[C@H]1[C@H](N(Cc2cccs2)Cc2cccs2)CC[C@@]23CCCN2C(=O)CCC[C@@H]13	/	/	/	/	.	/	/
O=C(Nc1ccc(Oc2ncnc3cc(Cl)ccc23)nc1)c1cccs1	.	.	.	/	55	.	27
COc1cc(C(=O)Nc2cccc(-c3nc4cc(C)ccc4o3)c2)cc(OC)c1OC	.	.	.	8.7	61	.	54	RORg DNA counter=.
Cc1cc(NC(=O)CSc2nc3c(cc2C#N)CCC3)no1	.	/	.	/	23.0	/	.
C#CCOc1ccc(/C=C/C2=CCN(C)CC2)cc1OCC	/	.	/	/	/	.	/
Cc1ccc(S(=O)(=O)N(CCC(=O)NCc2ccccc2F)c2ccccc2)cc1	.	/	.	/	.	/	/
O=c1c2ccccc2c(-c2ccccc2)nn1-c1cc(Cl)cc(Cl)c1	.	.	.	/	31.0	.	.
COCCNC(=O)CSc1ccc(-c2ccc(F)cc2)nn1	/	.	/	/	/	.	/
O=c1[nH]cnc2cc(-c3ccc(Br)cc3)sc12	.	/	.	/	25.9	/	.
CCOC(=O)c1c(-c2cccs2)csc1NC(=O)c1ccncc1	.	.	.	9.6	29	.	28
COc1cc(OC)cc(-c2cc3nc4c(c(N5CCC6(CC5)OCCO6)n3n2)CCCC4)c1	/	.	/	/	/	.	/
O=C(Nc1cccc(C(F)(F)F)c1)c1cc2c(=O)c3ccccc3oc2nc1C(F)(F)F	.	.	.	.	25	.	19
CCOc1ccc2[nH]c3c(=O)n(CCC4=CCCCC4)cnc3c2c1	.	.	.	/	19.4	.	.
COC(=O)COc1ccc(Cl)cc1C1NC(=O)NC(C)=C1C(=O)OC (stereo not drawn)	/	.	/	/	/	.	/
COc1cc(N2N=C(c3ccccc3)CC2c2ccccc2)c(C=O)cc1C=O (stereo not drawn)	.	/	.	/	107	/	75	RORg DNA counter=.
CCOc1cc(NC(=O)c2cccs2)c(OCC)cc1NC(=O)c1ccccn1	.	.	.	.	.	.	/
c1ccc(CCc2nc(-c3ccccc3)no2)cc1	.	.	.	.	.	.	/
Cc1nn2c(N(C)CCO)c3c(nc2c1-c1ccc(F)cc1)CCC3	/	.	/	/	/	/	/
CCOC(=O)c1c(C)oc2c1c(C=NC1CCS(=O)(=O)C1)c(O)c1ccccc12 (stereo not drawn)	.	.	.	.	.	/	/
O=C(N1CCCCCC1)N1CCOCC1	/	.	/	/	/	.	/
O=S(=O)(/N=C(/Nc1nc2ccccc2s1)c1ccccc1)c1ccc(F)cc1	.	/	.	/	19	/	.
Cn1c(=O)c(NCCO)c2c3c(cccc31)C(=O)c1ccccc1-2	.	.	.	.	101	.	118	RORg DNA counter=.
CC(C)=CCN1C(=O)[C@]2(OCCC=C[C@H]2C)c2c(Br)cccc21	/	/	.	/	.	/	/
Cn1nnnc1SCc1nc2ccccc2s1	.	.	.	.	22	.	.
